For some assays here: Results with a measured potency or affinity are listed apart. Active and inactive are the calls of the source. No rule for the calls is given here.
The compounds below were run against Plasmodium falciparum protein kinase 6 (PK6, PF3D7_1337100) (UniProt Q8IDW1) (assay: PfPK6 kinase inhibitors, biochemical, TCAMS library (AID 1159586)). Conditions: recombinant PfPK6, Kinase-Glo ATP depletion luminescence.
Plasmodium falciparum protein kinase 6 (PK6, PF3D7_1337100), sequence (Q8IDW1 1-305): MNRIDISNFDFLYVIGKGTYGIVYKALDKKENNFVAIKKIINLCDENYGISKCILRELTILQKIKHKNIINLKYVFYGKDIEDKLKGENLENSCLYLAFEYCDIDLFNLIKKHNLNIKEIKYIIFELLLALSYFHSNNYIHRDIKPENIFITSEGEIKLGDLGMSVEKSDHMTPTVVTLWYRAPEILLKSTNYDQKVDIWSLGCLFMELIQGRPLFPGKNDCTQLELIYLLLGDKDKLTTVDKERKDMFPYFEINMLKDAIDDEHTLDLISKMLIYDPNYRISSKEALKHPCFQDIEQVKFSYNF

outcome, inactive:
Cc1cc2c3c(N)nc(N)nc3ccc2n1C(C)C, CN1CCN(CC(=O)Nc2ccc(-c3cccc(-c4nc5ccc(F)cc5[nH]4)c3)cc2)CC1, CCN1CCC(N(Cc2ccc(-c3ccc(C(F)(F)F)cc3)cc2)C(=O)Cn2c(CCc3cccc(F)c3F)cc(=O)c3cn(C)nc32)CC1, O=C(Nc1ccc(N2CCN(c3ncccc3C(F)(F)F)CC2)nc1)c1cccs1, COCCn1c(-c2cccc(Cl)c2)nn(-c2ccc([N+](=O)[O-])cc2C#N)c1=S, O=S(=O)(NCCN1CCCC1)c1cccc(-c2ccc(CNCc3ccccc3)cc2)c1, COc1cccc(NC(=O)[C@H](C(C)C)n2c(=O)[nH]c3ccccc3c2=O)c1, C=CCN1Cc2c(O)cccc2C(c2ccc(O)c(O)c2)C1 (stereo unspecified), COc1cc(C(C)C)ccc1N1CCN(CCCCNC(=O)c2ccc(NC(=O)c3ccc(Cl)cc3)cc2)CC1, CCCNS(=O)(=O)c1ccc(NC(=O)C(C)Oc2ccc([N+](=O)[O-])cc2)cc1 (stereo unspecified), CC(C)CN1CCCN(Cc2cccc(NC(=O)c3ccc(Cl)c(Cl)c3)c2)CC1, COc1ccccc1C(=O)N1CCN(Cc2cccs2)CC1, Cc1ccc(CNC(=O)[C@H](CC(C)C)Nc2cc(C)nc(NCc3ccccc3C)n2)cc1, CCC[C@]1(C)CSc2ccccc2[C@@H](c2ccccc2)N1, COc1ccc(-c2cccc(NC(=O)c3cccc(Cl)c3)c2)cc1CNC(C)C, CCn1c(Sc2ccc(C#N)c([N+](=O)[O-])c2)nnc1-c1cc(OC)cc(OC)c1, CC1(C)N=C(N)N=C(N)N1OCCSCCON1C(N)=NC(N)=NC1(C)C, Cc1ccc(S(=O)(=O)N2CCN(C(=O)c3cc(-c4ccccc4)n[nH]3)CC2)cc1, CN(C)CCNCc1ccc(-c2cccc(-c3nc4ccccc4[nH]3)c2)cc1, COc1cc(NC(=O)c2c(-c3c(F)cccc3Cl)noc2C)c(OC)cc1Cl, Cc1occc1C(=O)Nc1nc(-c2ccccn2)nc2ccsc12, COc1ccc(NCCCNc2ccnc3ccccc23)cc1, c1ccc(CN2CCN(c3cc(-c4cncc(-c5ccccc5)c4)nc(-c4ccccc4)n3)CC2)cc1, O=C(Nc1ccccc1)c1ccc(-c2cc3ccncc3cc2OC2CCNCC2)s1, Cc1nc2nc(N)nc(N)c2c(C)c1Cc1c(Cl)cccc1Cl, O=C(/C=C/c1ccc(Cl)c(Cl)c1)NCCCCCN1CCC(CCNC(=O)Cc2ccc(Cl)cc2)CC1, Cc1c(F)cc(C(=O)NC2CC2)cc1-c1ccc2c(cnn2S(=O)(=O)c2ccc(Cl)s2)c1, Cc1cccc2[nH]c(-c3ccc(-c4ccc(CN5CCC(C(N)=O)CC5)cc4)cc3)nc12, CC(Cc1ccc(NC(=O)c2ccc(CNCCCCc3ccccc3)cc2)cc1)NCCc1cccc(Cl)c1 (stereo unspecified), NC1=NC(c2ccccc2)(c2ccccc2)C(=O)N1CCCCc1ccccn1, OCC(c1ccccc1)n1c(COc2ccc(Cl)cc2)nc2c(OCCCN3CCCCC3)cccc21 (stereo unspecified)

These compounds were tested against Protein kinase 7 (PK7), Plasmodium falciparum 3D7 (PF3D7_0213400) (UniProt Q7YTF7) (assay: inhibition of Plasmodium PK7 catalytic activity – biochemical, TCAMS antimalarial set, Kinase-Glo luminescence (AID 1159587)). Conditions: recombinant PfPK7, Kinase-Glo ATP depletion luminescence.
Protein kinase 7 (PK7), Plasmodium falciparum 3D7 (PF3D7_0213400), sequence (Q7YTF7 1-343): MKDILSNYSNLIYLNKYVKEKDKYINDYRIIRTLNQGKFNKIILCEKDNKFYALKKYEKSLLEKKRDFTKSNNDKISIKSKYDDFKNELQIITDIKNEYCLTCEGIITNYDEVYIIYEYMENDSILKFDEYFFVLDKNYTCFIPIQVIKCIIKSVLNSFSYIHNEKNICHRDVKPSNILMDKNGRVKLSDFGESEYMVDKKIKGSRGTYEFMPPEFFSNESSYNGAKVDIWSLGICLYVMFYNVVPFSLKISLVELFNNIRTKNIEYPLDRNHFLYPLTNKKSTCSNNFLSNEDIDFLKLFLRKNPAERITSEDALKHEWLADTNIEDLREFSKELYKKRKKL

outcome, inactive:
CN1CCCN(Cc2ccc(-c3cccc(NC(=O)c4ccc(C#N)cc4)c3)cc2)CC1, COc1ccc(C2CCN(C#N)C2)cc1OC1CCCC1 (stereo unspecified), COc1cc2nc(N3CCN(C(=O)c4cccc(I)c4)CC3)nc(N)c2cc1OC, CN(CCNCc1ccc(-c2cccc(-c3nc4ccccc4[nH]3)c2)cc1)S(C)(=O)=O, COc1cccc2c(C)cc(NCc3ccc(Cl)cc3)nc12, CCOC(=O)c1[nH]c(-c2cccnc2)nc1NC(=S)NCc1ccccc1, CCOC(=O)c1cnc2c(OC)cc(OC)c(Cl)c2c1Nc1ccccc1, FC(F)(F)c1ccc2nc(-c3ccc(-c4ccc(CNCC5CCCO5)cc4)s3)[nH]c2c1 (stereo unspecified), CCCCOP(=O)(OCCCC)C(=Cc1ccc(O)c2ccccc12)P(=O)(OCCCC)OCCCC, Cc1cc2c3c(N)nc(N)nc3ccc2n1C(C)C, CN1CCN(CC(=O)Nc2ccc(-c3cccc(-c4nc5ccc(F)cc5[nH]4)c3)cc2)CC1, CCN1CCC(N(Cc2ccc(-c3ccc(C(F)(F)F)cc3)cc2)C(=O)Cn2c(CCc3cccc(F)c3F)cc(=O)c3cn(C)nc32)CC1, O=C(Nc1ccc(N2CCN(c3ncccc3C(F)(F)F)CC2)nc1)c1cccs1, COCCn1c(-c2cccc(Cl)c2)nn(-c2ccc([N+](=O)[O-])cc2C#N)c1=S, O=S(=O)(NCCN1CCCC1)c1cccc(-c2ccc(CNCc3ccccc3)cc2)c1, COc1cccc(NC(=O)[C@H](C(C)C)n2c(=O)[nH]c3ccccc3c2=O)c1, C=CCN1Cc2c(O)cccc2C(c2ccc(O)c(O)c2)C1 (stereo unspecified), COc1cc(C(C)C)ccc1N1CCN(CCCCNC(=O)c2ccc(NC(=O)c3ccc(Cl)cc3)cc2)CC1, CCCNS(=O)(=O)c1ccc(NC(=O)C(C)Oc2ccc([N+](=O)[O-])cc2)cc1 (stereo unspecified), CC(C)CN1CCCN(Cc2cccc(NC(=O)c3ccc(Cl)c(Cl)c3)c2)CC1, COc1ccccc1C(=O)N1CCN(Cc2cccs2)CC1, Cc1ccc(CNC(=O)[C@H](CC(C)C)Nc2cc(C)nc(NCc3ccccc3C)n2)cc1, CCC[C@]1(C)CSc2ccccc2[C@@H](c2ccccc2)N1, COc1ccc(-c2cccc(NC(=O)c3cccc(Cl)c3)c2)cc1CNC(C)C, CCn1c(Sc2ccc(C#N)c([N+](=O)[O-])c2)nnc1-c1cc(OC)cc(OC)c1, CC1(C)N=C(N)N=C(N)N1OCCSCCON1C(N)=NC(N)=NC1(C)C, Cc1ccc(S(=O)(=O)N2CCN(C(=O)c3cc(-c4ccccc4)n[nH]3)CC2)cc1, CN(C)CCNCc1ccc(-c2cccc(-c3nc4ccccc4[nH]3)c2)cc1, COc1cc(NC(=O)c2c(-c3c(F)cccc3Cl)noc2C)c(OC)cc1Cl, Cc1occc1C(=O)Nc1nc(-c2ccccn2)nc2ccsc12, COc1ccc(NCCCNc2ccnc3ccccc23)cc1, c1ccc(CN2CCN(c3cc(-c4cncc(-c5ccccc5)c4)nc(-c4ccccc4)n3)CC2)cc1, O=C(Nc1ccccc1)c1ccc(-c2cc3ccncc3cc2OC2CCNCC2)s1, Cc1nc2nc(N)nc(N)c2c(C)c1Cc1c(Cl)cccc1Cl, O=C(/C=C/c1ccc(Cl)c(Cl)c1)NCCCCCN1CCC(CCNC(=O)Cc2ccc(Cl)cc2)CC1, Cc1c(F)cc(C(=O)NC2CC2)cc1-c1ccc2c(cnn2S(=O)(=O)c2ccc(Cl)s2)c1, Cc1cccc2[nH]c(-c3ccc(-c4ccc(CN5CCC(C(N)=O)CC5)cc4)cc3)nc12, CC(Cc1ccc(NC(=O)c2ccc(CNCCCCc3ccccc3)cc2)cc1)NCCc1cccc(Cl)c1 (stereo unspecified), NC1=NC(c2ccccc2)(c2ccccc2)C(=O)N1CCCCc1ccccn1, OCC(c1ccccc1)n1c(COc2ccc(Cl)cc2)nc2c(OCCCN3CCCCC3)cccc21 (stereo unspecified)
